Source: PubChem BioAssay (Paczesny and Yang Labs, IUPUI and University of Michigan)
ST2 inh = inhibitors of human ST2 (IL1RL1) binding to IL-33; Q01638; AlphaLISA ST2-Fc/biotin-IL-33 interaction, 1 h; inhibition, % for hits at 17 µM; hit rate 2.3% among 78,000; AID 1259354; in the data active means inhibition above about 30%
Target sequence (Q01638 whole entry, looked up): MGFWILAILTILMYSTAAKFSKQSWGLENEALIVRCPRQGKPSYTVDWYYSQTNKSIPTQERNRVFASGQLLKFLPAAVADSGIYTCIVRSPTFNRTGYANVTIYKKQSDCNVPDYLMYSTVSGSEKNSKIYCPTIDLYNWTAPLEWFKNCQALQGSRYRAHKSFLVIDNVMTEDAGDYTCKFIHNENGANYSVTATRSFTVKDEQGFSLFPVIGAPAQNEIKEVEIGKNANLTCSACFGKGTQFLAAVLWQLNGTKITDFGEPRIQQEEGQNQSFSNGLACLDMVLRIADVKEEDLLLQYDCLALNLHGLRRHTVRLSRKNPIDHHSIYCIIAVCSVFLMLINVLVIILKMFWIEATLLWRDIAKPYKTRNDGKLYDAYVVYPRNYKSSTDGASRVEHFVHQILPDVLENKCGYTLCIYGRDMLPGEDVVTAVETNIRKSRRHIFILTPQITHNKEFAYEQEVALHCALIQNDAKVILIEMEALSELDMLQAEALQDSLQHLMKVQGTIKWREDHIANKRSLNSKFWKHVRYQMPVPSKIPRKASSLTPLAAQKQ
Each line names hits and unclear results; the compound was inactive in the other large screens. Only a selection was taken, and hits are over-represented in it overall.

OCc1cc(-c2ccc(N3CCCC3)nn2)ccc1F	none
OCCNc1ncnc2oc(-c3ccccc3)c(-c3ccccc3)c12	ST2 inh 35%
CC1=C[C@@H](CNC(=O)c2ccc(C#N)cc2)[C@H](C(C)C)C[C@H]1CC(=O)NCCN(C)C	ST2 inh 31%
O=C(CCc1ccccc1)Nc1nnc(SCc2ccccc2)s1	none
COC(=O)Cn1cnc2c(cnn2-c2ccc(Cl)cc2)c1=O	none
O=C(Nc1ccc(N2CCCC2)cc1)c1ccc(F)cc1	ST2 inh 57%
O=[N+]([O-])c1ccccc1CN1C[C@H](O)C[C@H]1c1nc(Cc2ccc(F)cc2Cl)no1	none
COc1ccc(Nc2cc(C)nc(N3CCN(S(=O)(=O)c4ccc(OC)c(C)c4)CC3)n2)cc1	none
O=C1S/C(=C\c2c(NCC3CCCO3)nc3ccccn3c2=O)C(=O)N1Cc1ccccc1 (configuration not stated)	none
COc1ccc(C2CC(c3ccc(Br)cc3)=NN2S(=O)(=O)c2ccccc2)cc1 (configuration not stated)	ST2 inh 34%
COc1ccccc1N=Cc1c(O)ccc2oc3c(c12)CCCC3	ST2 inh 31.0%
Cc1nnc(NC(=O)c2ccc(C(C)C)cc2)s1	ST2 inh 92%
Cc1ccc(/C=C(/C#N)c2nc(-c3ccc(Br)cc3)cs2)o1	ST2 inh 52%
O=C(CSc1nc(-c2ccccc2)[nH]c1-c1ccc(F)cc1)NCc1ccco1	none
Cn1nnnc1SCCNC(=O)c1scc2c1OCCO2	none
N#C/C(=C\Nc1ccccc1F)c1nc(-c2cc3cc([N+](=O)[O-])ccc3oc2=O)cs1	none
CC1=CC(=NOC(=O)c2ccc(I)cc2)C=C(C)C1=O	none
CC(C)[C@H]1NC(=O)[C@@H]2[C@@H](NC(=O)NC3CCCCC3)CCN2C1=O	ST2 inh 43%
COc1ccc(C2=N/C(=C\c3cccc(C(F)(F)F)c3)C(=O)O2)cc1OC	none
CCc1cccc(CC)c1NS(=O)(=O)c1cc(Br)cc2c1N(C(C)=O)C(C)C2 (configuration not stated)	none
O=c1oc(-c2cccs2)nc2sc3c(c12)CCC3	none
COc1ccccc1N1CCN(Cc2ccc(C(=O)O)cc2)CC1	none
CCN(CC)CCNC(=O)C1(O)c2ccccc2NC(=O)N1c1ccccc1 (configuration not stated)	none
Cc1ccc2c(c1)CN(CC(=O)NCCc1nc3ccccc3n1C)CC(c1ccsc1)O2 (configuration not stated)	none
CCC(=O)N1N=C(C)CC1(O)c1cccnc1 (configuration not stated)	none
CCC(C)c1ccccc1OCCCCN1CCCC1 (configuration not stated)	none
CCCCn1c(=N)n(CCOc2ccc(C)cc2)c2ccccc21	none
COc1ccc(C2CC(c3ccccc3)=NN2S(=O)(=O)c2ccccc2)cc1 (configuration not stated)	none
O=C(CCSc1ccc2c(c1)OCCO2)NCCN1CCCOC1=O	none
COc1ccc(-c2nc(-c3cccc([N+](=O)[O-])c3)no2)cc1	none
Cc1noc(C)c1S(=O)(=O)N1CCN(c2cc(-c3ccc(F)cc3)ncn2)CC1	none
Nc1nc2c(c(=O)[nH]1)CCN(C(=O)CSC13CC4CC(CC(C4)C1)C3)C2	none
CCc1ccc(CN2CC[C@@H](c3ccc4c(c3)OCO4)[C@H](O)C2)nc1	none
COc1cccc2c1NC(C)(C)C=C2C	ST2 inh 46.0%
O=C(CCN1CCCO1)NCc1ccc2[nH]c3c(c2c1)CCCCC3	none
CN=c1scc(-c2ccc(Cl)cc2)n1C	none
COc1ccc(C(CC(=O)N2CCN(c3cnccn3)CC2)c2ccccc2)cc1 (configuration not stated)	none
COc1ccc(C2(C(=O)N3CCCC(O)(CO)C3)CC2)cc1 (configuration not stated)	none
O=C(CN1C(=O)/C(=C/c2ccccc2F)Sc2ccccc21)NCCN1CCOCC1	none
Cc1ccc(CN2CCCC(CO)C2)cc1 (configuration not stated)	none
O=C(c1ccccc1Cl)N1CCN(c2ccc([N+](=O)[O-])c(N3CCOCC3)c2)CC1	none
COC(=O)c1c[nH]n2c(NC3CCCCC3)c(-c3cccs3)nc12	ST2 inh 32%
O=c1[nH]c2c(s1)C(c1ccc(Cl)cc1)C1C3CCC(C3)C1S2 (configuration not stated)	none
Cn1cc(CC(=O)NC2CCCCCC2)c2ccccc21	none
CC(C)(C)C(=O)Nc1nc(-c2ccc(Br)cc2)cs1	none
CCSc1nc(-c2ccccc2)ccc1C#N	none
O=S(=O)(c1ccccc1)N1CCSC1c1ccccc1Cl (configuration not stated)	none
CCO/C=C1\c2cc([N+](=O)[O-])ccc2-c2c1cc([N+](=O)[O-])cc2[N+](=O)[O-]	ST2 inh 54%
CC1=C(C(N)=O)C(c2ccccc2F)n2ncnc2N1 (configuration not stated)	none
NC(=O)c1ccccc1NC(=O)c1cccc(I)c1	none
COc1ccccc1/C=C/C1=NC(=C\c2ccccc2)/C(=O)O1	ST2 inh 38%
O=C(c1cn(CC2CCCO2)nn1)N1CCC(Cc2ccccc2F)CC1 (configuration not stated)	none
CCOc1ccc2c(c1)C(=O)c1cc(OCC)ccc1-2	ST2 inh 46%
CS(=O)(=O)NC[C@H]1O[C@@H](CC(=O)Nc2ccccc2)[C@H](O)[C@@H]1O	none
